What all share (assay): universal protein binding microarray (PBM); transcription factors of Arabidopsis thaliana; high values mean tight binding
Holding throughout (conditions): protein: recombinant; tags: GST; chain copies: 2; dsDNA, one strand shown

The target in one experiment is T1, GST-ANAC092(1-176) (Arabidopsis thaliana, UniProt Q9FKA0 1-176).
T1 sequence: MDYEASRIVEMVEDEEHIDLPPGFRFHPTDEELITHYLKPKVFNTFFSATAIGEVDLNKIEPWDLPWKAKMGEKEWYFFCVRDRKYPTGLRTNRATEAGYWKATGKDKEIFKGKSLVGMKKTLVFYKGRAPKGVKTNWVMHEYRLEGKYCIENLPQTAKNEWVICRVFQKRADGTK
The method, boiled down: (§1)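 Cells were induced to make GST-tagged NAC-domain, full-length or DNA-binding-domain proteins, and zinc acetate was added for zinc-finger proteins. These proteins were purified on glutathione–Sepharose 4B, quantified by A280 or anti-GST western blot, and applied in duplicate at 200 to 500 nM final to custom all-10-mer Agilent 4 × 180K arrays that primer extension had made double-stranded. Binding is given as the normalised enrichment score (E-score) for scored gapped and ungapped 8-mers.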

The target of another experiment is T2, GST-ANAC019 NAC domain (Arabidopsis thaliana, UniProt Q9C932 14-162).
T2 sequence: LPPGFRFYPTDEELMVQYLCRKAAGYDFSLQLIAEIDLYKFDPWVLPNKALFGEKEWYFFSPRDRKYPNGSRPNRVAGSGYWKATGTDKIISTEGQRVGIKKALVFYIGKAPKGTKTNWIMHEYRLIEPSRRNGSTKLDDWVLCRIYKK
The method, boiled down:
as §1

The target in the next experiment is T3, GST-ANAC055(1-171) (Arabidopsis thaliana, UniProt Q9LDY8 1-171).
T3 sequence: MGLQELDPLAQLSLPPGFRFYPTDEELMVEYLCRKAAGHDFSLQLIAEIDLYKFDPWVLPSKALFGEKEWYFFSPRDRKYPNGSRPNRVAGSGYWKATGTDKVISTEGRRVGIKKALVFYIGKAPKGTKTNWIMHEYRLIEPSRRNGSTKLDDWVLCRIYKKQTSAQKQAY
The method, boiled down:
as §1

The next experiment concerns the target T4, GST-ATAF1 NAC domain (Arabidopsis thaliana, UniProt Q39013 7-158).
T4 sequence: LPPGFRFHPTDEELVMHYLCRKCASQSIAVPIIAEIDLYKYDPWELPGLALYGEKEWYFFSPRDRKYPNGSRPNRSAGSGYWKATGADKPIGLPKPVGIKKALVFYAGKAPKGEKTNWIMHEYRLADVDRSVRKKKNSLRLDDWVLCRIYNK
The method, boiled down: as §1

Experiment [1] deals with T5, GST-ANAC092(1-285) full length (Arabidopsis thaliana, UniProt Q9FKA0 1-285).
T5 sequence: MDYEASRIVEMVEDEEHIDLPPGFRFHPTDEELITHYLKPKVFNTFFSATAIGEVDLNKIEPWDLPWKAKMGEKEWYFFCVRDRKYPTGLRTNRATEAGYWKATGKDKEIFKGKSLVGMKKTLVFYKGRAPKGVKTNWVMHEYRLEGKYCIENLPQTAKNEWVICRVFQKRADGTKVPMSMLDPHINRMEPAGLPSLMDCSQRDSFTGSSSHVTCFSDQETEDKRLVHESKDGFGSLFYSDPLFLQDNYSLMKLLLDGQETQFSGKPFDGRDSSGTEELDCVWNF
The method, boiled down:
as §1

The next experiment addresses T6, GST-NAP(1-166) (Arabidopsis thaliana, UniProt O49255 1-166).
T6 sequence: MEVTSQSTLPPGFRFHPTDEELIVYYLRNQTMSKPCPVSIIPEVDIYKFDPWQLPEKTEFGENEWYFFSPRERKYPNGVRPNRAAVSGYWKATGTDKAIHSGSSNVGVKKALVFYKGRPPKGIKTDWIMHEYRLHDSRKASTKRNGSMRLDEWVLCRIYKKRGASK
The method, boiled down:
as §1

The target of a further experiment is T7, GST-NST2(1-184) (Arabidopsis thaliana, UniProt Q9M274 1-184).
T7 sequence: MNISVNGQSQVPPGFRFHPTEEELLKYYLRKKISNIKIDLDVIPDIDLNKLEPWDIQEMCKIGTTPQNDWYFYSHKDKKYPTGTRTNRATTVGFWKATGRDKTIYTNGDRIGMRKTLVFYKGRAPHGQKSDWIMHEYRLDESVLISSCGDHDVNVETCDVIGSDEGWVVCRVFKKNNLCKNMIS
An outline of the steps:
as §1

The next experiment addresses T8, GST-SND1(1-203) (Arabidopsis thaliana, UniProt Q9LPI7 1-203).
T8 sequence: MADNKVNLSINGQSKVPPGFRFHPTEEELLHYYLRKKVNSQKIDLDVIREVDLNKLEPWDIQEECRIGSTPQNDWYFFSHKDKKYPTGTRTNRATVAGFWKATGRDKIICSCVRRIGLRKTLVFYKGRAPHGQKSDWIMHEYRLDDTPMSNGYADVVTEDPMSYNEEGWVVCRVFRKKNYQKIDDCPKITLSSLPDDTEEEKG
The method, boiled down:
as §1

A further experiment addresses T9, GST-VND3 NAC domain (Arabidopsis thaliana, UniProt Q9FH59 12-162).
T9 sequence: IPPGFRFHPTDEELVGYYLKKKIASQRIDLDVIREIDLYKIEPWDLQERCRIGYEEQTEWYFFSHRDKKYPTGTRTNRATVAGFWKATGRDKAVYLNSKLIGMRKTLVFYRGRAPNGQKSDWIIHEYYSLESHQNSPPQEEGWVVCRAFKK
An outline of the steps:
as §1

The next experiment concerns the target T10, GST-VND7 NAC domain (Arabidopsis thaliana, UniProt Q9C8W9 9-158).
T10 sequence: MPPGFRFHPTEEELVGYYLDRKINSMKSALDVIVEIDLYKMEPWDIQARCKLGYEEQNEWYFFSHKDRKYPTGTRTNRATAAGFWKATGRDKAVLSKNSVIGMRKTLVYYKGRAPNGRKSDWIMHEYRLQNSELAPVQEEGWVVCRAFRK
The method, boiled down: as §1

TACACGTA: the binding signal with GST-ANAC092(1-176) is 0.382 E-score; with GST-ANAC019 NAC domain, 0.286 E-score; in the experiment with GST-ANAC055(1-171), 0.361 E-score; with GST-ATAF1 NAC domain, 0.322 E-score; in experiment [1], 0.411 E-score; with GST-NAP(1-166), 0.386 E-score. Besides, the binding signal is 0.198 E-score with GST-NST2(1-184), 0.251 E-score in the experiment with GST-SND1(1-203), 0.375 E-score in the experiment with GST-VND3 NAC domain and 0.406 E-score in the experiment with GST-VND7 NAC domain.

Take ATAACGTG: the binding signal is 0.446 E-score with GST-ANAC092(1-176); 0.0978 E-score with GST-ANAC019 NAC domain; 0.143 E-score in the experiment with GST-ANAC055(1-171); 0.142 E-score with GST-ATAF1 NAC domain; 0.447 E-score in experiment [1]; 0.165 E-score with GST-NAP(1-166). Moreover, the binding signal stood at 0.221 E-score with GST-NST2(1-184), 0.299 E-score with GST-SND1(1-203), 0.191 E-score with GST-VND3 NAC domain and 0.109 E-score in the experiment with GST-VND7 NAC domain.

Consider GCACGCAA, for which the binding signal is 0.492 E-score in the experiment with GST-ANAC092(1-176); 0.458 E-score in the experiment with GST-ANAC019 NAC domain; 0.396 E-score with GST-ANAC055(1-171); 0.277 E-score with GST-ATAF1 NAC domain; 0.493 E-score in experiment [1]; 0.423 E-score with GST-NAP(1-166). In addition, the binding signal is 0.405 E-score with GST-NST2(1-184), 0.456 E-score with GST-SND1(1-203), 0.438 E-score with GST-VND3 NAC domain and 0.431 E-score with GST-VND7 NAC domain.

Consider CACGCCAC, for which the binding signal with GST-ANAC092(1-176) was 0.481 E-score; with GST-ANAC019 NAC domain, 0.33 E-score; with GST-ANAC055(1-171) it was 0.268 E-score; with GST-ATAF1 NAC domain, 0.293 E-score; in experiment [1] it was 0.488 E-score; with GST-NAP(1-166), 0.292 E-score. Moreover, the binding signal with GST-NST2(1-184) turned out to be 0.298 E-score; with GST-SND1(1-203), 0.386 E-score; with GST-VND3 NAC domain it was 0.168 E-score; with GST-VND7 NAC domain, 0.271 E-score.

Take AACACGCA: the binding signal came out at 0.469 E-score with GST-ANAC092(1-176); 0.415 E-score with GST-ANAC019 NAC domain; 0.345 E-score with GST-ANAC055(1-171); 0.315 E-score in the experiment with GST-ATAF1 NAC domain; 0.477 E-score in experiment [1]; 0.386 E-score with GST-NAP(1-166). In addition, the binding signal in the experiment with GST-NST2(1-184) was 0.263 E-score; with GST-SND1(1-203), 0.335 E-score; with GST-VND3 NAC domain, 0.346 E-score; with GST-VND7 NAC domain, 0.34 E-score.

GCGTGTAC: the binding signal amounted to 0.403 E-score with GST-ANAC092(1-176); 0.19 E-score with GST-ANAC019 NAC domain; 0.196 E-score with GST-ANAC055(1-171); 0.19 E-score in the experiment with GST-ATAF1 NAC domain; 0.434 E-score in experiment [1]; 0.261 E-score with GST-NAP(1-166). The binding signal is 0.195 E-score with GST-NST2(1-184), 0.191 E-score with GST-SND1(1-203), 0.197 E-score with GST-VND3 NAC domain and 0.193 E-score with GST-VND7 NAC domain.

As for ACGTTAAC, the binding signal with GST-ANAC092(1-176) worked out at 0.421 E-score; with GST-ANAC019 NAC domain it was 0.257 E-score; in the experiment with GST-ANAC055(1-171) it was 0.228 E-score; in the experiment with GST-ATAF1 NAC domain it was 0.227 E-score; in experiment [1], 0.438 E-score; with GST-NAP(1-166), 0.218 E-score. Moreover, the binding signal in the experiment with GST-NST2(1-184) came to 0.27 E-score; with GST-SND1(1-203), 0.412 E-score; with GST-VND3 NAC domain, 0.209 E-score; with GST-VND7 NAC domain, 0.207 E-score.

The values above are taken from publication PMC4081100, “A DNA-binding-site landscape and regulatory network analysis for NAC transcription factors in Arabidopsis thaliana”.
